Source: PubChem BioAssay (National Center for Advancing Translational Sciences (NCATS))
BAZ2B block = inhibitors of human BAZ2B bromodomain; AlphaScreen BAZ2B-H3K14Ac peptide displacement; Potency, µM (doses to about 114 µM), for inactives: at the highest dose activity change, negative = inhibition, hits mostly inhibitors; 360,000 tested, 4.4% active; further: on the % scale 0 is the no-effect control and ±100 the full control effect; nearly all actives have a fitted effect of over 60% in size
Target sequence (Q9UIF8 whole entry, looked up): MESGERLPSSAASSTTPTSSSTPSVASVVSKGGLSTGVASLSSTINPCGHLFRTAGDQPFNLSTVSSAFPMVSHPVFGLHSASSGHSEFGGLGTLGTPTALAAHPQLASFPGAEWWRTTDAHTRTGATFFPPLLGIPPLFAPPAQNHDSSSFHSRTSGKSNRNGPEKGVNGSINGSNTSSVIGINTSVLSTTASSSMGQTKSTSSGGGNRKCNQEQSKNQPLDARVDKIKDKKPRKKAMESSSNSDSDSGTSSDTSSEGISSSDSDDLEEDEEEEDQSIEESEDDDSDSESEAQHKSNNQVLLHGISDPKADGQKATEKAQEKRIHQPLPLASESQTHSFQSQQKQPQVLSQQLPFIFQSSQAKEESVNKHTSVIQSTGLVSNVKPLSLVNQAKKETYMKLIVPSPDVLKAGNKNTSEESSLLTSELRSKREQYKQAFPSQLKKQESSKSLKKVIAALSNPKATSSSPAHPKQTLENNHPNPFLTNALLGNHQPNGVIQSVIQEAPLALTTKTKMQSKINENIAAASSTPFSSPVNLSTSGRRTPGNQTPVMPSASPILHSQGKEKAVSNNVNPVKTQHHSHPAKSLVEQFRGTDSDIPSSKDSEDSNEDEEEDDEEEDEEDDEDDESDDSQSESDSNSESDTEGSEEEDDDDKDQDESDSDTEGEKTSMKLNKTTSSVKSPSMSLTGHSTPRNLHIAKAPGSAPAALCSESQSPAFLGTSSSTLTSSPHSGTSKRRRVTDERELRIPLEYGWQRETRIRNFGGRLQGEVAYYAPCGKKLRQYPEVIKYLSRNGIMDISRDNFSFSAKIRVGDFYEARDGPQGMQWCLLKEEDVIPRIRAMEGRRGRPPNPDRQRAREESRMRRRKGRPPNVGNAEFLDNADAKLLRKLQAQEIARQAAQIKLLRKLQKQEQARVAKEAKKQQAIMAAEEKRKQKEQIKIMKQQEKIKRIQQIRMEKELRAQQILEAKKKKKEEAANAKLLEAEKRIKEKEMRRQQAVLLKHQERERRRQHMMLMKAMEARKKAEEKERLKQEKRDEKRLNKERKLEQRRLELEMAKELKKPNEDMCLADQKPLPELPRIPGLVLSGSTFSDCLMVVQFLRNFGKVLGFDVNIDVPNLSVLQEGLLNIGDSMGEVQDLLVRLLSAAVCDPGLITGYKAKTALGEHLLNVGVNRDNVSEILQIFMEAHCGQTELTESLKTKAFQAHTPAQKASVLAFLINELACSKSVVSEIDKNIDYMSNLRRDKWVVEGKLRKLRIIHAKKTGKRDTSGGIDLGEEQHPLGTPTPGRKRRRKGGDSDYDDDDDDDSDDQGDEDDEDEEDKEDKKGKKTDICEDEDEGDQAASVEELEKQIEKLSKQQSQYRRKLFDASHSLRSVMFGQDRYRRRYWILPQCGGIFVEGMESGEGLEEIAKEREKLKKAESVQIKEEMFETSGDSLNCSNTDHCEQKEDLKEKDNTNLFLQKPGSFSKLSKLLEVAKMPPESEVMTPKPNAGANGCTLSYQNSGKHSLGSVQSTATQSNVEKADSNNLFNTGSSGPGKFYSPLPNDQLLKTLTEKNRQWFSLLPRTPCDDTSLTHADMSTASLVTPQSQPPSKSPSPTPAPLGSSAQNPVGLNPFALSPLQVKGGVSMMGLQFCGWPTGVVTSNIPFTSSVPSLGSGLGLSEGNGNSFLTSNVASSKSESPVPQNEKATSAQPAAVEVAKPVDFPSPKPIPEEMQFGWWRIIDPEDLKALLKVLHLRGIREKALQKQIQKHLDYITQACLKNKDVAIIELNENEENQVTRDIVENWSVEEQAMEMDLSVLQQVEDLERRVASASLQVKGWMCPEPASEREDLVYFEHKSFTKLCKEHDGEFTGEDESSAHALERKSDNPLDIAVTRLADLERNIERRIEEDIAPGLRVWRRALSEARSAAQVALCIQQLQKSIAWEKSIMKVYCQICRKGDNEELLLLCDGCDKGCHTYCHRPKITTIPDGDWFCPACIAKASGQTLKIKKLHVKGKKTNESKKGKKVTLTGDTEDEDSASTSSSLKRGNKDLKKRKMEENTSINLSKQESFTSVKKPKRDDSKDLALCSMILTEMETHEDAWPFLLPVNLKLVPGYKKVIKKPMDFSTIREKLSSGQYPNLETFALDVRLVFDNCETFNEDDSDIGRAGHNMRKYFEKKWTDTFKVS
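Protein-peptide AlphaScreen: BAZ2B 50 nM, b-H3K14Ac 50 nM, 1x PBS pH 7.4 + 0.01% Tween-20. Preincubation 30 min RT; cpd 30 min RT (top 110 uM); beads 20 min RT, light-protected.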
G9a inh = G9a (human) methyltransferase inhibition. Q96KQ7. G9a H3K9 monomethylation, AlphaScreen, 2 h. Potency, µM (series often up to 102 µM), without a hit: at the top dose activity, negative = inhibition, actives largely listed as inhibitors. 350,000 tested, 8.8% active; further: on the % scale 0 is the no-effect control and ±100 the full control effect; nearly all actives have a fitted effect of over 75% in size
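Signal arises when biotinylated H3K9 peptide, once monomethylated, bridges streptavidin donor and antibody-captured acceptor beads. Enzyme at 20 nM was preincubated 15 min with test compounds; peptide 500 nM and SAM 20 uM then reacted for 2 h.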
L3MBTL1 block = L3MBTL1 (human) inhibition; AlphaScreen L3MBTL1–H3K9me1 peptide binding; Potency, µM (series often up to 57.1 µM), without a hit: at the highest dose activity, negative = inhibition, usual class: inhibitors; AID 485360; Q9Y468; 230,000 tested, 0.66% active; further: on the % scale 0 is the no-effect control and ±100 the full control effect; nearly all actives have a fitted effect of over 60% in size
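L3MBTL1 50 nM + b-AHA-H3(1-15)K9me1 75 nM, 30 min RT; compound added, 30 min RT; streptavidin donor/Ni-chelate acceptor beads 10 ug/mL each final, 30 min RT dark; AlphaScreen read.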
HP1b chromo inh = blocks HP1-beta chromodomain binding to methylated histone tails; Potency, µM (titrated, usually from 114 µM), without a hit: top-dose activity change, negative = inhibition, actives largely listed as inhibitors; P83916; 390,000 tested, 0.56% active; AlphaScreen HP1-beta / biotin-H3K9me3 peptide binding; AID 540317; further: nearly all actives have a fitted effect of over 70% in size
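HP1-beta protein (50 nM final) preincubated 30 min at room temperature with biotinylated H3(1-18)K9me3 peptide (50 nM) in PBS pH 7.4, 0.01% Tween-20, then compound added for 30 min. AlphaScreen streptavidin donor/nickel chelate acceptor beads (10 ug/mL final), 30 min dark, luminescence read.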
JMJD2A Tudor = blocks the human JMJD2A Tudor domain; AlphaScreen JMJD2A-Tudor / H3K4me3 peptide binding; Potency, µM (top dose mostly 114 µM), for the others: at the top dose activity change, negative = inhibition, usual class: inhibitors; 390,000 tested, 4.4% active; AID 504339; further: on the % scale 0 is the no-effect control and ±100 the full control effect; nearly all actives have a fitted effect of over 50% in size
An asterisk follows results filed as active; [ ] = another dose, or the depositor's remark. This is a sample that favours compounds with a hit; in the whole collection about 11% have one here. The call rests on the fitted dose curve; in most records, active means well fitted inhibition curve with a large enough effect; inconclusive means small, poorly fitted or top-dose-only effect; inactive means no such curve, though single readings can be large or run the other way. Potency means the concentration at half of the fitted maximal effect.

For COc1ccc(N2C(=O)CSC23C(=O)Nc2ccccc23)cc1OC (stereo not drawn) the results were BAZ2B block -3.7%, G9a inh -3.7%, L3MBTL1 block -0.4%, HP1b chromo inh 5.2% and JMJD2A Tudor -24.5%.
`CCn1c(CSCc2ccc(C)cc2)n[nH]c1=S` gave BAZ2B block inconclusive, L3MBTL1 block -1.3%, HP1b chromo inh 2.8% and JMJD2A Tudor 31.6µM*.
O=C1N=C(N2CCCCC2)SC1=C1CCCC1 was read as BAZ2B block -4.3%, G9a inh 10.3%[59 µM], L3MBTL1 block -1.6%, HP1b chromo inh 13.0% and JMJD2A Tudor -10.9%.
`Oc1ccc(Br)cc1C1C=C(c2ccc3c(c2)OCO3)NC(c2c(F)cccc2Cl)N1` (stereo not drawn) gave HP1b chromo inh -4.6% and JMJD2A Tudor inconclusive.
COc1ccc2oc(-c3cccc(NC(=O)c4cc([N+](=O)[O-])ccc4N4CCOCC4)c3)nc2c1 was read as BAZ2B block inconclusive, G9a inh inconclusive, HP1b chromo inh -11.3% and JMJD2A Tudor -29.1%.
Screening COc1ccccc1OCC(=O)N1CCN(C(=O)COc2ccccc2OC)CC1 returned BAZ2B block -13.6%, G9a inh 39.8µM*, HP1b chromo inh 27.9% and JMJD2A Tudor -20.1%.
COc1cccc(C(=O)NCCS(=O)(=O)N2CCCCCC2)c1 was read as BAZ2B block -3.1%, G9a inh inconclusive, L3MBTL1 block 9.0%, HP1b chromo inh 14.6% and JMJD2A Tudor -12.9%.
`O=C(Nc1nnc(-c2ccncc2)o1)c1cccc(N2C(=O)CCC2=O)c1` gave G9a inh inconclusive, HP1b chromo inh 22.0% and JMJD2A Tudor 6.31µM*.
Screening COc1ccc(OC)c(S(=O)(=O)N2CCC(n3c(C)nc4cccnc43)CC2)c1 returned BAZ2B block 4.6%, G9a inh 6.9%[59 µM], HP1b chromo inh 13.1% and JMJD2A Tudor 13.3%.
For CN1CCN(c2ccc(S(=O)(=O)N3CCCCC3)cc2NC(=O)COc2cccc(Cl)c2)CC1 the results were BAZ2B block inconclusive, G9a inh 39.8µM*, L3MBTL1 block -7.1%, HP1b chromo inh -35.8% and JMJD2A Tudor inconclusive.
`CCCC1O[C@@H]2C[C@H]3[C@@H]4CCC5=CC(=O)C=C[C@]5(C)C4[C@@H](O)C[C@]3(C)[C@]2(C(=O)CO)O1` (stereo partly drawn) gave G9a inh 22.6%[12.7 µM].
`S=c1[nH]c(-c2ccccc2)cn1/N=C/c1cccs1` gave BAZ2B block -3.5%, L3MBTL1 block 42.2%, HP1b chromo inh 23.0% and JMJD2A Tudor 3.16µM*.
For COc1ccc(CCNC(=O)CCn2c(=O)c3cccn3c3ccc(F)cc32)cc1OC the results were BAZ2B block -19.6%, G9a inh -7.9%[59 µM], HP1b chromo inh 3.7% and JMJD2A Tudor -9.9%.
COc1ccc2[nH]c3c(c2c1)CCN1C(=O)C(CC(=O)NCc2ccc(OC)c(OC)c2)C[C@H](C(=O)N2CCOCC2)[C@@]31CCC1CCCC1 (stereo partly drawn) was read as L3MBTL1 block -5.1%, HP1b chromo inh 5.2% and JMJD2A Tudor 50.1µM*.
Screening N=S(=O)(O)Cc1noc2ccccc12 returned G9a inh 2.4%[59 µM].
For COc1ccc(C(=O)N/C(=C\c2ccc(SC)cc2)C(=O)NCCCn2ccnc2)cc1OC the results were L3MBTL1 block -0.9%, HP1b chromo inh 23.4% and JMJD2A Tudor -20.1%.
`CC(OC(=O)c1cccnc1SCc1cc(=O)n2ccccc2n1)c1ccccn1` (stereo not drawn) gave BAZ2B block -32.8%, G9a inh 50.1µM*, HP1b chromo inh 19.3% and JMJD2A Tudor -3.9%.
Screening CCCn1c2ccc(C)cc2c2nnc(SCCN3CCCCC3)nc21 returned BAZ2B block -3.4%, G9a inh 8.91µM*, HP1b chromo inh 37.8% and JMJD2A Tudor -21.8%.
Screening c1ccc(CN2CCN(c3nc(NCc4ccco4)c4ccccc4n3)CC2)cc1 returned BAZ2B block 50.1µM*, G9a inh inconclusive, HP1b chromo inh -15.8% and JMJD2A Tudor inconclusive.
CCOc1cc(CNCCc2ccccc2)ccc1OCC(=O)NC(C)(C)C was read as BAZ2B block -2.1%, G9a inh 2.5%, L3MBTL1 block -0.5%, HP1b chromo inh inconclusive and JMJD2A Tudor inconclusive.
Screening Fc1ccc(-c2nnc(CSc3nnc4ccccn34)o2)cc1 returned BAZ2B block -2.1%, G9a inh -7.8%[59 µM], L3MBTL1 block 5.0%, HP1b chromo inh 34.6% and JMJD2A Tudor -4.8%.
CSCCC1NC2(C(=O)Nc3c(Cl)cccc32)[C@@H]2C(=O)N(C3CCCC3)C(=O)[C@H]12 (stereo partly drawn) was read as BAZ2B block -23.7%, G9a inh 70.8µM*, L3MBTL1 block -21.2%, HP1b chromo inh 3.8% and JMJD2A Tudor inconclusive.
Screening CN(C)c1ccc(P(=O)(OC2CCCCC2)C(O)c2ccccn2)cc1 (stereo not drawn) returned BAZ2B block 44.7µM*, L3MBTL1 block -1.7%, HP1b chromo inh 41.3% and JMJD2A Tudor inconclusive.
Nc1nc(-c2ccccn2)nc(N)c1Cc1ccccc1F was read as BAZ2B block 6.31µM*, G9a inh -0.5%, L3MBTL1 block 3.98µM*, HP1b chromo inh 41.9% and JMJD2A Tudor inconclusive.
`CCOC(=O)N1CCc2c(sc(NCc3ccc(OC)c(OC)c3OC)c2C(=O)Nc2ccc(OC)cc2OC)C1` gave BAZ2B block inconclusive, G9a inh 7.08µM*, HP1b chromo inh inconclusive and JMJD2A Tudor inconclusive.
CCN(CC)C(=O)Cn1c(=O)n(CCCCCC(=O)NCc2ccc3c(c2)OCO3)c(=O)c2sccc21 was read as BAZ2B block 2.9%, G9a inh -45.1%[59 µM], HP1b chromo inh 19.2% and JMJD2A Tudor -3.4%.
For Cc1ccc(C(=O)Nc2nnc(S(=O)(=O)N3CCc4ccccc43)s2)cc1 the results were BAZ2B block 2.9%, G9a inh 6.9%[59 µM], HP1b chromo inh 27.1% and JMJD2A Tudor -2.6%.
`CC(C)(C)OC(=O)N1CCC(c2cc(=O)n3[nH]cc(C(=O)Nc4ccc(F)c(Cl)c4)c3n2)CC1` gave BAZ2B block -1.9%, G9a inh -41.7%, L3MBTL1 block -0.3%, HP1b chromo inh 8.7%[57 µM] and JMJD2A Tudor -17.8%.
Screening c1ccc(C(CN2CCCCC2)Oc2ccccn2)cc1 (stereo not drawn) returned HP1b chromo inh 11.8%[57 µM] and JMJD2A Tudor -11.7%.
For O=C(NCc1ccccc1F)C(=O)NCC(c1ccco1)S(=O)(=O)c1cccs1 (stereo not drawn) the results were BAZ2B block -2.2%, G9a inh -5.6%[59 µM], HP1b chromo inh 5.9% and JMJD2A Tudor -11.4%.
For CSc1ncc(C(=O)Nc2ccccc2C(F)(F)F)c(-c2ccccc2)n1 the results were BAZ2B block 32.6%, G9a inh 24.3%[59 µM], HP1b chromo inh 44.1% and JMJD2A Tudor -22.1%.
COc1ccccc1NC(=O)c1ccc(N2CC3CC(C2)c2cccc(=O)n2C3)c(NC(=O)c2ccncc2)c1 (stereo not drawn) was read as BAZ2B block -13.8%[57.1 µM], G9a inh 15.8µM*, HP1b chromo inh 29.7% and JMJD2A Tudor -11.7%.
O=C(CCn1c(=O)oc2ccccc21)NCCCN1CCN(c2ccc(F)cc2)CC1 was read as BAZ2B block inconclusive, G9a inh 2.51µM*, L3MBTL1 block -7.2%, HP1b chromo inh 28.6% and JMJD2A Tudor -9.5%.
